PubChem BioAssay (Tox21)
Where “and” joins values, the source holds several entries; their conditions need not be identical. Identical values can stand only once. Records with an inconclusive call do not appear. A number with no mark means an inactive call. Calls of active or inactive are those of the source. Calls follow the shape of the dose curve; as a rule, active = well fitted cell-killing curve with a large enough effect in the repeat runs; inconclusive = weak or mixed curves; inactive = flat fitted curve, though single readings scatter.

Experiment: qHTS assay to identify small molecule antagonists of the estrogen related receptor (ERR) signaling pathway from Tox21 library - cell viability counter screen (AID 1224834); also: nearly all actives have a fitted effect of over 30% in size
Settings: ERR reporter cells viability, CellTiter-Fluor, 17.5 h; series mostly up to 92.4 µM; viability change, negative = cytotoxic: at the top concentration
Excerpt: National Center for Advancing Translational Sciences [NCATS]
NIH Chemical Genomics Center [NCGC]
U.S. Environmental Protection Agency [EPA]
National Institutes of Environmental Health Sciences [NIEHS]
National Toxicology Program [NTP]
U.S. Food and Drug Administration [FDA]
Estrogen related receptors (ERRs), the first orphan nuclear receptors discovered, play an important role in the control of cellular energy metabolism. ERRs are required for high-energy production in response to the environmental challenges. ERR-alpha was also identified as an adverse marker for breast cancer progression; ERR-alpha-positive tumors have a poor prognosis. To screen and to identify environmental compounds that perturb the ERR signaling pathways could provide valuable information for potential therapeutic or preventive measures in the treatment of metabolic disease. To differentiate true ERR antagonists or agonist from cytotoxic substances, the assay is multiplexed with cell viability assay.
Tox21 Assay Protocol Summary:
The ERR cells were dispensed at 2,000 cells/5 ul/well in 1536-well white plates using a Multidrop dispenser. After the assay plates were incubated at a 37 C/5% CO2 incubator for 6 hours, 23 nL of compounds dissolved in DMSO, positive and negative controls or DMSO only was transferred to the assay plate by a pin tool. The plates were incubated at 37 C for 17.5 hours. 1 ul/well of CellTiter-Fluor reagent was added into the assay plates using a Flying Reagent Dispenser. After 30-minute incubation at 37 C/5% CO2, the fluorescence intensity in the plates was measured using a ViewLux plate reader.
% is scaled to controls: 0 for no effect and ±100 for the full control effect; potency is read from the fitted curve at half-maximal effect.

SMILES | Potency | viability change, negative = cytotoxic
NC(=O)C1(N2CCCCC2)CCN(CCCN2c3ccccc3CCc3ccc(Cl)cc32)CC1 | 29.8 µM (active) | –
CCOC(=O)O[C@]1(C(=O)OCCl)CC[C@H]2[C@@H]3CCC4=CC(=O)C=C[C@]4(C)[C@H]3[C@@H](O)C[C@@]21C | – | 2.08% [at 42.5 µM]
CCCCCCCCCCCCCCCS(=O)(=O)Oc1ccccc1 | – | -1.44% [at 42.5 µM]
O=[N+]([O-])c1cc([N+](=O)[O-])c2ccc(S(=O)(=O)O)cc2c1O | 12.1 µM (active) | –
CCCCCCCCNC(C)C(O)c1ccc(SC(C)C)cc1 (stereo not given) | 26.6 µM (active) | –
[Cl][Au]([Cl])[Cl] | 27.3 µM (active) | –
OCCN1CCN(CC/C=C2/c3ccccc3Sc3ccc(C(F)(F)F)cc32)CC1 | 29.8 µM (active) | –
Clc1ccc(C(Cn2ccnc2)OCc2ccc(Sc3ccccc3)cc2)c(Cl)c1 (stereo not given) | – | 1.26% [at 42.5 µM]
CCCCCCCCCCCCCCCCCC[N+](C)(C)Cc1ccccc1 | 49 µM (active) | –
CCCCCCCC[N+](CCCCCCCC)(CCCCCCCC)CCCCCCCC | 24.3 µM (active) | –
On1ccccc1=S | 1.71 µM (active) | –
O=c1c(-c2ccccc2)c1-c1ccccc1 | 8.41 µM (active) | –
O=C1C=CC(=O)N1c1ccc(Cc2ccc(N3C(=O)C=CC3=O)cc2)cc1 | 30.6 µM (active) | –
Nc1ccc(N)c2ccccc12 | 30.6 µM (active) | –
Oc1c(Cl)cc(Cl)c2cccnc12 | 13.3 µM (active) | –
c1ccc(CSCc2ccccc2)cc1 | – | 1.18%
CCN(C(=O)c1cc(C)cc(OC[C@H](C)Nc2ccncc2)c1)C(C)C | – | 2.61% [at 42.5 µM]
Clc1ccc2n[nH]nc2c1 | – | 8.02%
COc1ccc(CN2CCN(C(c3ccc(F)cc3)c3ccc(F)cc3)CC2)c(OC)c1OC | 13.3 µM (active) | –
Cc1ccc2oc(CN(Cc3ccccc3)C(=O)Nc3c(F)cc(F)cc3F)c(-c3ccc(Cl)cc3)c2c1 | – | -0.638%

SMILES | Potency | viability change, negative = cytotoxic
CC1(C)CCC(C)(C)c2cc(C(=O)Nc3ccc(C(=O)O)cc3)ccc21 | – | -9.21%
[Cl][Bi]([Cl])([c]1ccccc1)([c]1ccccc1)[c]1ccccc1 | 13.6 µM (active) | –
CN(C)C(=O)C1(N2CCCCC2)CCN(CC[C@@]2(c3ccc(Cl)c(Cl)c3)CN(C(=O)c3ccccc3)CCO2)CC1 | 50.9 µM (active) | –
CCC(C)Nc1ccc(NC(C)CC)cc1 (stereo not given) | 19.7 µM (active) | –
CC(=O)S[C@@H]1CC2=CC(=O)CC[C@]2(C)[C@H]2CC[C@@]3(C)[C@@H](CC[C@@]34CCC(=O)O4)[C@H]12 | – | -8.94%
O=c1[nH]sc2cc(Cl)ccc12 | – | -19.8% [at 42.5 µM]
Cc1cccc(CN2CCN(C(c3ccccc3)c3ccc(Cl)cc3)CC2)c1 (stereo not given) | – | -11.2% [at 42.5 µM]
CCC1OCC(COc2ccc(Oc3ccccc3)cc2)O1 (stereo not given) | – | -1.66%
CCc1cc(Cc2cc(CC)cc(C(C)(C)C)c2O)c(O)c(C(C)(C)C)c1 | 54.5 µM (active) | –
COC(=O)C1=C(C)NC(C)=C(C(=O)OCC(C)C)C1c1ccccc1[N+](=O)[O-] (stereo not given) | 21.7 µM (active) and 29.8 µM (active) | –
CCC(Cl)C(Cl)C(Cl)CC(Cl)C(Cl)C(C)Cl (stereo not given) | – | -3.81%
C=CC(=O)OCC(CO)(COC(=O)C=C)COC(=O)C=C | 6.88 µM (active) and 13.7 µM (active) | –
C=C(C)C(=O)OCC(O)COc1ccc(C(C)(C)c2ccc(OCC(O)COC(=O)C(=C)C)cc2)cc1 (stereo not given) | 48.6 µM (active) | –
CCC(C)(C)C1CCCCC1OC(C)=O (stereo not given) | – | 0.233%
CCCCCCCCCCCCc1ccc(O)cc1 | 54.5 µM (active) | –
CSc1cnc(C)cn1 | – | 2.97% [at 240 µM]
CN(C/C=C/C#CC(C)(C)C)Cc1cccc2ccccc12 | – | 0.642% [at 42.5 µM]
O=C1CCCCCN1SSN1CCCCCC1=O | – | 1.58%
Nc1ccccc1O | 60.3 µM (active) | –
O=C(O)c1cc(O)c2c(c1)C(=O)c1cccc(O)c1C2=O | – | -8.74%
